Measurements published in the supplement of paper PMC10849652.
About 8,800 targets were measured; listed, in parts, are those with a hit and a random draw of the rest. About 0.5% of all pairs of compound and target were hits.

How the values were obtained:
Assay in all cases: log2 fold change, soluble protein after heating vs DMSO (PISA); higher = thermal stabilisation; K562 lysate, 10 uM; active = over 0.2 and 3.5 SD of the protein, either way, in both replicates (recomputed)
[1] = compound: C1=CC=C(C=C1)[C@H](COC2=CC3=C(C=C2)NC(=O)N3)NC(=O)C4=CC=CN(C4=O)CC5=CC(=C(C=C5)F)F
Outline: (§1)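 Quantification was by TMTpro 16plex LC-MS/MS with equalised channel sums, applied to the supernatant after 21,000xg for 90 min. Samples were crude K562 extract at 1 mg/mL protein in PBS pH 7.4 with 1 mM MgCl2, treated with 10 μM compound for 30 min, heated for 3 min across 48°C-58°C, pooled and brought to 0.5% NP-40 at 4°C. Values are log-two fold changes in thermal stability relative to solvent controls, from duplicates.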

[2] = compound: CC1=C(SC2=C1C(=N[C@H](C3=NN=C(N32)C)CC(=O)N)C4=CC=C(C=C4)Cl)C
Outline: as §1

[3] = compound: CC1=C2C(=CC=C1)N=C(N(C2=O)C3=CC=CC=C3C)CN4C=NC5=C(N=CN=C54)N
Outline: as §1

[4] = compound: Cc1sc2c(c1C)C(c1ccc(Cl)cc1)=N[C@@H](CC(=O)OC(C)(C)C)c1nnc(C)n1-2
Outline: as §1

[5] = compound: c1ccc([C@@H]2C[C@H]2NC2CCNCC2)cc1
Outline: as §1

Measured: log2 fold change

MGST3 (UniProt O14880)
UniProt O14880, sequence (O14880 whole entry, looked up): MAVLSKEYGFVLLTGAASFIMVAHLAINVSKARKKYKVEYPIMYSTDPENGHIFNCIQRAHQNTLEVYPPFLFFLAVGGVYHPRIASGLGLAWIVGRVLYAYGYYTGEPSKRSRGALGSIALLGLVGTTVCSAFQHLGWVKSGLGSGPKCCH
inactive: [1] 0.003 | [2] -0.033 | [3] -0.008 | [4] -0.072 | [5] 0.056

LARP4B (UniProt Q92615)
UniProt Q92615, sequence (Q92615 whole entry, looked up): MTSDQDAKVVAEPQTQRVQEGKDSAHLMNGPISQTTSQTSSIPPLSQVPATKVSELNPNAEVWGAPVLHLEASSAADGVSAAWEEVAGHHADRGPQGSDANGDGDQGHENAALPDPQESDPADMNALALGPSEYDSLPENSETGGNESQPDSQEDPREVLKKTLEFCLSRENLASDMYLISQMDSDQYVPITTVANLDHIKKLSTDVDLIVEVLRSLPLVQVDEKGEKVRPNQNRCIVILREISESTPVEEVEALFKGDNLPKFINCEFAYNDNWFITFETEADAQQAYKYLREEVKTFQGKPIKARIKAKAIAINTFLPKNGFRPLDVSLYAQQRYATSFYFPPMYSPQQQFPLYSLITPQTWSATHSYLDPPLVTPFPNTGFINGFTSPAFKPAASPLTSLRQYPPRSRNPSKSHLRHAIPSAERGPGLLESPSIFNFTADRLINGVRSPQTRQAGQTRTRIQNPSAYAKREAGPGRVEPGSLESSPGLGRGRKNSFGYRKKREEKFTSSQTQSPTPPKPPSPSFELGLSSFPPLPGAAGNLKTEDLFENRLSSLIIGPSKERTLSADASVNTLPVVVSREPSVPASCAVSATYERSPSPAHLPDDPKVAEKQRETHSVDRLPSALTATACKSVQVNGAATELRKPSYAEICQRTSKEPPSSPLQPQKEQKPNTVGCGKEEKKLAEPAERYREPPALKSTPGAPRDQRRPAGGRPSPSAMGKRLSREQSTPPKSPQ
inactive: [1] 0.031 | [2] -0.034 | [3] 0.002 | [4] 0.03 | [5] -0.037

MAP4K4 isoform 3 (UniProt O95819)
UniProt O95819, sequence (O95819 whole entry, looked up): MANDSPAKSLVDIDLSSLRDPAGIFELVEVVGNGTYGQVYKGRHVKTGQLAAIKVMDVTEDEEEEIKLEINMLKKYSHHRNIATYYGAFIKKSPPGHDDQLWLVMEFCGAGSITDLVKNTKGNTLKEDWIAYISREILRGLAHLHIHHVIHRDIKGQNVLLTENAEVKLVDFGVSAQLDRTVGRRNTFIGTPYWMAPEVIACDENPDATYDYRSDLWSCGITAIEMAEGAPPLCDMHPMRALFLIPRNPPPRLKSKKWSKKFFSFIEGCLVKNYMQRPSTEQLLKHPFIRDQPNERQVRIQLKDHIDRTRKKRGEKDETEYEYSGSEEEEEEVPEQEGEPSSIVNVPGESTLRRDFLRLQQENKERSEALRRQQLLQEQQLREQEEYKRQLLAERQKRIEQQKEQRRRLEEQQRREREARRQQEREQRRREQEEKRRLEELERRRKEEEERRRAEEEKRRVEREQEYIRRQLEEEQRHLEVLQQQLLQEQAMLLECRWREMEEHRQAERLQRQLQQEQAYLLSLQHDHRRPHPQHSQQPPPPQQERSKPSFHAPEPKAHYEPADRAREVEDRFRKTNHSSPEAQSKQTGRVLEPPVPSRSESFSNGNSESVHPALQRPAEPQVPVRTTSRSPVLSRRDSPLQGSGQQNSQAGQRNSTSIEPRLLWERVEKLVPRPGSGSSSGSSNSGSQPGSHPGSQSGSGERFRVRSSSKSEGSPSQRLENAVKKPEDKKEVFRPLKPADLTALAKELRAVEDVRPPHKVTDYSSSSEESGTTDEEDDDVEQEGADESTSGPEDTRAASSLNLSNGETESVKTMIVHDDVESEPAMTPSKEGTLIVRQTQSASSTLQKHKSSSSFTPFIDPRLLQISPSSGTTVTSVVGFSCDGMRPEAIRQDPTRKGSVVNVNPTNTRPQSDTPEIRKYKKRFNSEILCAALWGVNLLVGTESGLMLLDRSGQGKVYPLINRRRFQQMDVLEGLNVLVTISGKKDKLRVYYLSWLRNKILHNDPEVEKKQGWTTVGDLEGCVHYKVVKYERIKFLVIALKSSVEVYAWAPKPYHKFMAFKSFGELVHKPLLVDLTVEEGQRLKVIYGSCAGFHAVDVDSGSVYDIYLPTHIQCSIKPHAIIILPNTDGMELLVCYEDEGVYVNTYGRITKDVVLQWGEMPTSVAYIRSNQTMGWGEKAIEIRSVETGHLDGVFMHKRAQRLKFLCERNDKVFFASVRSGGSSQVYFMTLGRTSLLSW
inactive: [1] 0.022 | [2] 0.029 | [3] 0.015 | [4] -0.021 | [5] 0.083
